Measured values from PubChem BioAssay AID2590 (National Center for Advancing Translational Sciences (NCATS), 2010).
Where “and” joins values, the source holds several entries; their conditions need not be identical. Equal values may be shown once. Records with an inconclusive call do not appear. A number with no mark means an inactive call. Calls of active or inactive are those of the source. Calls come from the whole dose curve; as a rule, active = well fitted curve in the direction sought with a large enough effect; inconclusive = small, poorly fitted or top-dose-only effect, or another doubt; inactive = no such curve, though single readings can be large or run the other way.

What follows are molecules tested against Lysosomal acid glucosylceramidase (Homo sapiens) (UniProt P04062) (assay: qHTS Assay for Inhibitors and Activators of N370S glucocerebrosidase as a Potential Chaperone Treatment of Gaucher Disease: Primary Screen Confirmation). Settings: N370S glucocerebrosidase enzyme activity, fluorogenic substrate; series mostly up to 54 µM; activity change, negative = inhibition: at the top concentration.
Lysosomal acid glucosylceramidase (Homo sapiens), sequence (P04062 whole entry N409S): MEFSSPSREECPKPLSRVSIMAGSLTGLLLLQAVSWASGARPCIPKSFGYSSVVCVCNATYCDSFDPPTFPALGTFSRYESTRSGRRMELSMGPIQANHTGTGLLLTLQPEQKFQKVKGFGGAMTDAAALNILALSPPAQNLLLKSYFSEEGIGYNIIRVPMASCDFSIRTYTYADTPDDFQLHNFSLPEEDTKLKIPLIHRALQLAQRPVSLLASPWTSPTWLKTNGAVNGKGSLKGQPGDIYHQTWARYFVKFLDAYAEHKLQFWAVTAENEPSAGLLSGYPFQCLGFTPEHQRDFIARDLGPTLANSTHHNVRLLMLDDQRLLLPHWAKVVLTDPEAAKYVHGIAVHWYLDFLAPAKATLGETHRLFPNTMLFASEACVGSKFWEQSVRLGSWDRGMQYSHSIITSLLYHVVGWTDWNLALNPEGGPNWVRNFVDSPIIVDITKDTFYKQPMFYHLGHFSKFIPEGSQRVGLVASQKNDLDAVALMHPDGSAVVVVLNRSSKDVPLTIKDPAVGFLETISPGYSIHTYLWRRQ
Excerpt: NIH Chemical Genomics Center [NCGC]
NIH Molecular Libraries Probe Production Centers Network [MLPCN]
Assay Submitter (PI): Wei Zheng
Glucocerebrosidase (GC) catalyzes the hydrolysis of beta-glucocerebroside to glucose and ceramide in lysosomes. Mutations in the glucocerebrosidase gene result in Gaucher disease, an autosomal recessive lysosomal storage disorder. Many of the mutations encountered in patients with Gaucher disease are missense alterations that may cause misfolding, decreased stability and/or mistrafficking of this lysosomal protein. […] These inhibitors include iminosugar analogs and three non-iminosugar inhibitors identified from a previous HTS of 62,000 compounds with the wild type recombinant enzyme. However, the enhancement of enzyme activity by the chaperone action of an enzyme inhibitor must be balanced against the direct inhibition of the enzyme. An enzyme activator could also function as a chaperone by binding to the enzyme and helping to correct its misfolding and mistrafficking. While activators for GC have not yet been identified, they may have better therapeutic potential than inhibitors. Therefore the discovery and development of chemical activators may provide a new strategy for the chaperone therapy.
We have optimized a new assay using N370S mutant GC derived from the spleen of a Gaucher patient. […] In addition, the MLPCN compound library has expanded, which increases the chance of finding new and better probes.
NCGC Assay Protocol Summary:
This is a fluorogenic enzyme assay with 4-methylumbelliferyl-beta-D-glucopyranoside as the substrate and N370S glucocerebrosidase from human spleen homogenate as the enzyme preparation. Upon the hydrolysis of this fluorogenic substrate, the resulting product, […] which can be detected by a standard fluorescence plate reader. Data were normalized to the controls for basal activity (without enzyme) and 100% activity (with enzyme). The AC50 values were determined from concentration-response data modeled with the standard Hill equation.
Assay buffer: 50 mM citric acid (titrated with potassium phosphate to pH 5.0), 100 mM potassium chloride, 10 mM sodium chloride, 1 mM magnesium chloride, 0.01% Tween-20.
1536-well assay protocol:
(1) Add 2 ul/well of spleen homogenate (27 ug final)
(2) Add 23 nL compounds in DMSO solution. The final titration was 0.5 nM to 58 uM.
(3) Add 2 ul of substrate (1 mM final)
(4) Incubate at 37C for 40 min.
(5) Add 2 ul stop solution (1M NaOH and 1M Glycine mixture, pH 10)
(6) Detect the assay plate in a ViewLux plate reader (PerkinElmer) with Ex=365 nm and Em=440nm.
Keywords: Glucocerebrosidase, beta-glucosidase, Gaucher Disease, pharmacological chaperone, chaperone therapy, high throughput screening, glucocerebrosidase inhibitor, MLSMR, MLSCN, NIH Roadmap, qHTS and NCGC
Potency is the fitted concentration of half-maximal effect.
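Throughout, for activity change, negative = inhibition: 0% = enzyme with DMSO and -100% = no enzyme basal signal.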

Row | SMILES | Potency | activity change, negative = inhibition [%]
1 | N=c1c2c(-c3ccccc3)c(-c3ccccc3)n(Cc3ccco3)c2ncn1CCCn1ccnc1 | 12.6 µM (active) | 
2 | C#CCOCCOCCOCCNc1nc(N2CCN(C(=O)CCCCCCCCCCNC(=O)[C@H](CCCCN)n3cc(CCCC(=O)O)nn3)CC2)nc(N2CCN(C(=O)CCCCCCCCCCNC(=O)[C@H](CCCN=C(N)N)n3cc(C[C@@H](C)CC)nn3)CC2)n1 | 8.19 µM (active) | 
3 | Clc1ccc(CN(CCCNc2ncnc(NCCCc3cnc[nH]3)n2)c2ccc(Br)cn2)cc1Cl | 5.66 µM (active) | 
4 | Cc1ccc(S(=O)(=O)N2CCN(c3nc(C#N)nc4ccccc34)CC2)cc1 |  | -15.6
5 | O=[N+]([O-])c1cccc(S(=O)(=O)N2CCN(c3nc(-c4cccs4)nc4ccccc34)CC2)c1 | 2.53 µM (active) | 
6 | O=S(=O)(c1cnc2ccccc2c1)N1CCN(c2nc(-c3cccs3)nc3ccccc23)CC1 | 0.897 µM (active) | 
7 | CC(=O)c1ccc(S(=O)(=O)N2CCN(c3nc(-c4cccs4)nc4ccccc34)CC2)cc1 | 1.79 µM (active) | 
8 | Cc1ccc(-c2nc(N3CCN(S(=O)(=O)c4ccc(F)cc4)CC3)c3ccc(Cl)cc3n2)cc1 |  | -0.526
9 | N#Cc1ccccc1S(=O)(=O)N1CCN(c2nc(-c3cccs3)nc3ccccc23)CC1 | 2.25 µM (active) and 1.13 µM (active) | 
10 | Cc1ccc(S(=O)(=O)N2CCCN(c3nc(-c4cccs4)nc4ccccc34)CC2)cc1 | 5.66 µM (active) | 
11 | S=C(NCCCc1cnc[nH]1)NCCN(Cc1ccc(Cl)c(Cl)c1)c1ccc(Br)cn1 | 2.06 µM (active) | 
12 | CNCCN(C)c1nc(-c2cccs2)nc2ccccc12 |  | -7.1
13 | Cc1ccc(S(=O)(=O)N2CCN(c3nc(-c4ccc(F)cc4)nc4cc(Cl)ccc34)CC2)cc1 |  | 2.08
14 | O=[N+]([O-])c1ccc(S(=O)(=O)N2CCN(c3nc(-c4cccs4)nc4ccccc34)CC2)cc1 | 3.2 µM (active) | 
15 | CCN(Cc1ccccc1)c1ccc(Br)cn1 |  | -10.6
16 | COCCNC(=O)/C(C#N)=C/c1c(N2CCN(C)CC2)nc2c(C)cccn2c1=O |  | 0.625
17 | Cc1ccc(S(=O)(=O)N2CCN(c3nc(-c4cccs4)nc4ccccc34)CC2)cc1 | 259 nM (active) and 730 nM (active) and 366 nM (active) | 
18 | Cc1cc(C)cc(N(CC(=O)Nc2cccc(C)c2C)S(=O)(=O)c2c(C)[nH]c(=O)[nH]c2=O)c1 | 3.26 µM (active) | 
19 | N=c1c(S(=O)(=O)c2ccccc2)cc2c(=O)n3ccccc3nc2n1CCCN1CCOCC1 |  | -19.7
20 | Cc1nc2nc(-c3ccccc3)cn2nc1C |  | 8.02

Row | SMILES | Potency | activity change, negative = inhibition [%]
21 | O=S(=O)(c1cccc(C(F)(F)F)c1)N1CCN(c2nc(-c3cccs3)nc3ccccc23)CC1 | 6.35 µM (active) | 
22 | COc1ccc(Nc2nc(-c3cccs3)nc3ccccc23)cc1 | 2.25 µM (active) | 
23 | O=C(Nc1cc(Br)ccc1O)c1cnn2c(C(F)F)cc(C3CC3)nc12 |  | 7.23
24 | O=C(NCCN1CCOCC1)c1ccc(/C=C2\Sc3ccccc3N(Cc3ccccc3F)C2=O)cc1 | 7.3 µM (active) | 
25 | COc1ccc(S(=O)(=O)N2CCN(c3nc(-c4cccs4)nc4ccccc34)CC2)cc1OC | 1.16 µM (active) | 
26 | Cc1cc(C)cc(N(CC(=O)NC2CCCCCC2)S(=O)(=O)c2c(C)[nH]c(=O)[nH]c2=O)c1 | 1.12 µM (active) | 
27 | CCOC(=O)c1ccc(Nc2cc(C)nc(-c3ccccc3)n2)cc1 | 10.3 µM (active) | 
28 | O=C(NCCCc1cnc[nH]1)NCCCN(Cc1ccc(Cl)cc1)c1ccc(Br)cn1 | 1.01 µM (active) | 
29 | S=C(NCCCCN(Cc1ccc(Cl)cc1)c1ccc(Br)cn1)NCCCc1cnc[nH]1 | 0.635 µM (active) | 
30 | O=C(c1ccccc1)N1CCN(c2nc(-c3cccs3)nc3ccccc23)CC1 | 1.42 µM (active) | 
31 | Cc1ccc(S(=O)(=O)N2CCN(c3nc(-n4cnc5ccccc54)nc4ccccc34)CC2)cc1 |  | -3.07
32 | Clc1ccccc1-c1nccc(NCc2ccccc2)n1 | 8.91 µM (active) | 
33 | Cc1ccc(S(=O)(=O)N2CCN(c3nc(-c4ccc(CN5CCOCC5)s4)nc4ccccc34)CC2)cc1 | 11.3 µM (active) | 
34 | S=C(NCCCc1cnc[nH]1)NCCCN(Cc1ccc(Cl)cc1)c1cc(-c2ccccc2)ccn1 | 5.66 µM (active) | 
35 | CC(C)(C)C(=O)OCCNc1nc(-c2cccs2)nc2ccccc12 | 1.46 µM (active) | 
36 | Cc1cccc(NC(=S)Nc2cccc(C)n2)n1 |  | 11.5
37 | S=C(NCCCc1cnc[nH]1)NCCCN(Cc1ccc(Cl)c(Cl)c1)c1ccccn1 | 7.29 µM (active) | 
38 | C#CCOCCOCCOCCNc1nc(N2CCN(C(=O)CCCCCCCCCCNC(=O)[C@H](CCCCN)n3cc(C)nn3)CC2)nc(N2CCN(C(=O)CCCCCCCCCCNC(=O)[C@H](CCCN=C(N)N)n3cc(C[C@@H](C)CC)nn3)CC2)n1 | 7.3 µM (active) | 
39 | O=S(=O)(c1ccc2ncsc2c1)N1CCN(c2nc(-c3cccs3)nc3ccccc23)CC1 | 0.366 µM (active) | 
40 | Cc1ccc(CC(=O)Nc2cccc(C)n2)cc1 |  | 6.66
